Experimental data taken from PubChem BioAssay AID1159580 (chemical genetic matrix, 2015).
The whole screen tested about 5,500 compounds, of which about 2,000 (36%) were called active. Another 18% or so got no clear call; they are omitted. No stated cut-off is given here; in the data, active means normalized growth mostly below about 0.91 (no sharp cut-off); inconclusive means no clear call, values can overlap the other calls; inactive means mostly above about 0.92. This is one part of the list.

Test: chemical genetic growth profiling, strain panel (AID 1159580);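 further: tested at 20 µM; growth read once vehicle control cultures reached saturation at 30 °C; 1 = growth at the plate median or of vehicle wells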
Conditions: growth OD

Measured: normalized growth

CC(=O)O[C@@H]1CC2C(C)(C)[C@H](O)C=C[C@]2(C)C2CC[C@]3(C)C(=CC(=O)O[C@H]3c3ccoc3)[C@@]21C (stereo partly specified)
inactive: S. cerevisiae deletion strains, locus YAL021C, strain ccr4, stronger effect = lower value 0.971 | S. cerevisiae deletion strains, locus YAL026C, strain drs2, stronger effect = lower value 0.983 | S. cerevisiae deletion strains, locus YAL030W, strain snc1, stronger effect = lower value 0.974 | S. cerevisiae deletion strains, locus YBL061C, strain skt5, stronger effect = lower value 0.987 | S. cerevisiae deletion strains, locus YBR009C, strain hhf1, stronger effect = lower value 0.984 | S. cerevisiae deletion strains, locus YBR021W, strain FUR4, stronger effect = lower value 0.987 | S. cerevisiae deletion strains, locus YBR023C, strain chs3, stronger effect = lower value 0.993 | S. cerevisiae deletion strains, locus YBR171W, strain sec66, stronger effect = lower value 0.988 | S. cerevisiae deletion strains, locus YBR229C, strain ROT2, stronger effect = lower value 0.996 | S. cerevisiae deletion strains, locus YBR231C, strain swc5, stronger effect = lower value 0.99 | S. cerevisiae deletion strains, locus YBR279W, strain paf1, stronger effect = lower value 0.99 | S. cerevisiae deletion strains, locus YCL011C, strain gbp2, stronger effect = lower value 0.996 | S. cerevisiae deletion strains, locus YCL016C, strain dcc1, stronger effect = lower value 0.995 | S. cerevisiae deletion strains, locus YCL029C, strain bik1, stronger effect = lower value 1.01 | S. cerevisiae deletion strains, locus YCL061C, strain MRC1, stronger effect = lower value 1 | S. cerevisiae deletion strains, locus YCL069W, strain vba3, stronger effect = lower value 0.994 | S. cerevisiae deletion strains, locus YCR088W, strain abp1, stronger effect = lower value 0.983 | S. cerevisiae deletion strains, locus YDL005C, strain med2, stronger effect = lower value 0.967 | S. cerevisiae deletion strains, locus YDL035C, strain GPR1, stronger effect = lower value 1.03 | S. cerevisiae deletion strains, locus YDL040C, strain nat1, stronger effect = lower value 0.983 | S. cerevisiae deletion strains, locus YDL074C, strain BRE1, stronger effect = lower value 0.999 | S. cerevisiae deletion strains, locus YDL101C, strain DUN1, stronger effect = lower value 1.01 | S. cerevisiae deletion strains, locus YDL185W, strain tfp1, stronger effect = lower value 1.01 | S. cerevisiae deletion strains, locus YDL192W, strain arf1, stronger effect = lower value 1.01 | S. cerevisiae deletion strains, locus YDR001C, strain nth1, stronger effect = lower value 0.976 | S. cerevisiae deletion strains, locus YDR069C, strain doa4, stronger effect = lower value 0.978 | S. cerevisiae deletion strains, locus YDR101C, strain arx1, stronger effect = lower value 1.02 | S. cerevisiae deletion strains, locus YDR137W, strain rgp1, stronger effect = lower value 0.956 | S. cerevisiae deletion strains, locus YDR159W, strain sac3, stronger effect = lower value 0.962 | S. cerevisiae deletion strains, locus YDR162C, strain NBP2, stronger effect = lower value 1.02 | S. cerevisiae deletion strains, locus YDR195W, strain ref2 0.969 | S. cerevisiae deletion strains, locus YDR297W, strain sur2, stronger effect = lower value 0.973 | S. cerevisiae deletion strains, locus YDR318W, strain mcm21, stronger effect = lower value 1 | S. cerevisiae deletion strains, locus YDR334W, strain swr1, stronger effect = lower value 0.972 | S. cerevisiae deletion strains, locus YDR335W, strain msn5, stronger effect = lower value 0.975 | S. cerevisiae deletion strains, locus YDR388W, stronger effect = lower value 1 | S. cerevisiae deletion strains, locus YDR392W, strain spt3, stronger effect = lower value 0.989 | S. cerevisiae deletion strains, locus YDR502C, strain sam2, stronger effect = lower value 1.01 | S. cerevisiae deletion strains, locus YEL003W, strain gim4, stronger effect = lower value 0.985 | S. cerevisiae deletion strains, locus YEL037C, strain rad23, stronger effect = lower value 0.984 | S. cerevisiae deletion strains, locus YEL061C, strain CIN8 (second series), stronger effect = lower value 0.988 | S. cerevisiae deletion strains, locus YEL061C, strain CIN8, stronger effect = lower value 1 | S. cerevisiae deletion strains, locus YER015W, strain faa2, stronger effect = lower value 0.991 | S. cerevisiae deletion strains, locus YER016W, strain bim1, stronger effect = lower value 0.993 | S. cerevisiae deletion strains, locus YER110C, stronger effect = lower value 0.996 | S. cerevisiae deletion strains, locus YER111C, strain swi4, stronger effect = lower value 0.975 | S. cerevisiae deletion strains, locus YER155C, strain BEM2 (second series), stronger effect = lower value 0.985 | S. cerevisiae deletion strains, locus YER155C, strain BEM2, stronger effect = lower value 0.997 | S. cerevisiae deletion strains, locus YER167W, strain BCK2, stronger effect = lower value 1.01 | S. cerevisiae deletion strains, locus YFR010W, strain ubp6, stronger effect = lower value 0.97 | S. cerevisiae deletion strains, locus YGL078C, strain dbp3, stronger effect = lower value 1 | S. cerevisiae deletion strains, locus YGL086W, strain mad1, stronger effect = lower value 0.993 | S. cerevisiae deletion strains, locus YGL167C, strain pmr1, stronger effect = lower value 0.987 | S. cerevisiae deletion strains, locus YGL173C, strain kem1, stronger effect = lower value 0.977 | S. cerevisiae deletion strains, locus YGL227W, strain vid30, stronger effect = lower value 0.989 | S. cerevisiae deletion strains, locus YGL240W, strain doc1, stronger effect = lower value 0.993 | S. cerevisiae deletion strains, locus YGL248W, strain PDE1, stronger effect = lower value 1.01 | S. cerevisiae deletion strains, locus YGL253W, strain hxk2, stronger effect = lower value 0.985 | S. cerevisiae deletion strains, locus YGR135W, strain pre9, stronger effect = lower value 1 | S. cerevisiae deletion strains, locus YGR229C, strain SMI1, stronger effect = lower value 1.04 | S. cerevisiae deletion strains, locus YGR252W, strain gcn5, stronger effect = lower value 0.97 | S. cerevisiae deletion strains, locus YHR013C, strain ard1, stronger effect = lower value 0.98 | S. cerevisiae deletion strains, locus YHR027C, strain rpn1, stronger effect = lower value 0.994 | S. cerevisiae deletion strains, locus YHR030C, strain SLT2, stronger effect = lower value 1.01 | S. cerevisiae deletion strains, locus YHR079C, strain IRE1 (second series), stronger effect = lower value 1 | S. cerevisiae deletion strains, locus YHR094C, strain hxt1, stronger effect = lower value 1 | S. cerevisiae deletion strains, locus YHR129C, strain ARP1, stronger effect = lower value 1.01 | S. cerevisiae deletion strains, locus YHR142W, strain chs7, stronger effect = lower value 0.993 | S. cerevisiae deletion strains, locus YHR200W, strain rpn10, stronger effect = lower value 1 | S. cerevisiae deletion strains, locus YIL066C, strain RNR3, stronger effect = lower value 1 | S. cerevisiae deletion strains, locus YIL073C, strain SPO22, stronger effect = lower value 1.01 | S. cerevisiae deletion strains, locus YIL125W, strain kgd1, stronger effect = lower value 0.99 | S. cerevisiae deletion strains, locus YIR030C, strain dcg1, stronger effect = lower value 0.997 | S. cerevisiae deletion strains, locus YJL092W, strain hpr5, stronger effect = lower value 0.984 | S. cerevisiae deletion strains, locus YJL095W, strain BCK1 (second series), stronger effect = lower value 0.981 | S. cerevisiae deletion strains, locus YJL095W, strain BCK1, stronger effect = lower value 1.02 | S. cerevisiae deletion strains, locus YJL115W, strain asf1, stronger effect = lower value 0.964 | S. cerevisiae deletion strains, locus YJL129C, strain trk1, stronger effect = lower value 0.988 | S. cerevisiae deletion strains, locus YJL134W, strain LCB3, stronger effect = lower value 1.01 | S. cerevisiae deletion strains, locus YJL154C, strain vps35, stronger effect = lower value 0.981 | S. cerevisiae deletion strains, locus YJL164C, strain tpk1, stronger effect = lower value 0.991 | S. cerevisiae deletion strains, locus YJL166W, strain qcr8, stronger effect = lower value 0.993 | S. cerevisiae deletion strains, locus YJL168C, strain set2, stronger effect = lower value 0.99 | S. cerevisiae deletion strains, locus YJL187C, strain SWE1 (second series), stronger effect = lower value 1.01 | S. cerevisiae deletion strains, locus YJL187C, strain SWE1, stronger effect = lower value 0.986 | S. cerevisiae deletion strains, locus YKL009W, strain mrt4, stronger effect = lower value 0.993 | S. cerevisiae deletion strains, locus YKL068W, stronger effect = lower value 1.01 | S. cerevisiae deletion strains, locus YKL085W, strain MDH1 (second series), stronger effect = lower value 0.997 | S. cerevisiae deletion strains, locus YKL085W, strain MDH1, stronger effect = lower value 0.997 | S. cerevisiae deletion strains, locus YKL160W, strain elf1, stronger effect = lower value 0.992 | S. cerevisiae deletion strains, locus YKL190W, strain CNB1, stronger effect = lower value 1.01 | S. cerevisiae deletion strains, locus YKR001C, strain vps1, stronger effect = lower value 1 | S. cerevisiae deletion strains, locus YKR026C, strain gcn3, stronger effect = lower value 0.99 | S. cerevisiae deletion strains, locus YKR091W, strain srl3, stronger effect = lower value 0.99 | S. cerevisiae deletion strains, locus YLL001W, strain dnm1, stronger effect = lower value 0.983 | S. cerevisiae deletion strains, locus YLL026W, stronger effect = lower value 0.987 | S. cerevisiae deletion strains, locus YLL041C, strain sdh2, stronger effect = lower value 0.985 | S. cerevisiae deletion strains, locus YLR027C, strain aat2, stronger effect = lower value 0.979 | S. cerevisiae deletion strains, locus YLR039C, strain RIC1, stronger effect = lower value 1.07 | S. cerevisiae deletion strains, locus YLR058C, strain SHM2, stronger effect = lower value 1 | S. cerevisiae deletion strains, locus YLR102C, strain apc9, stronger effect = lower value 0.998 | S. cerevisiae deletion strains, locus YLR221C, strain rsa3, stronger effect = lower value 0.993 | S. cerevisiae deletion strains, locus YLR258W, strain gsy2, stronger effect = lower value 0.998 | S. cerevisiae deletion strains, locus YLR262C, strain YPT6 (second series), stronger effect = lower value 0.978 | S. cerevisiae deletion strains, locus YLR268W, strain sec22, stronger effect = lower value 0.997 | S. cerevisiae deletion strains, locus YLR320W, strain mms22, stronger effect = lower value 0.991 | S. cerevisiae deletion strains, locus YLR342W, strain FKS1 (second series), stronger effect = lower value 1.01 | S. cerevisiae deletion strains, locus YLR342W, strain FKS1, stronger effect = lower value 0.991 | S. cerevisiae deletion strains, locus YLR357W, strain rsc2, stronger effect = lower value 0.947 | S. cerevisiae deletion strains, locus YLR370C, strain arc18, stronger effect = lower value 0.992 | S. cerevisiae deletion strains, locus YLR371W, strain rom2, stronger effect = lower value 1 | S. cerevisiae deletion strains, locus YLR384C, strain iki3, stronger effect = lower value 1 | S. cerevisiae deletion strains, locus YLR418C, strain cdc73, stronger effect = lower value 0.98 | S. cerevisiae deletion strains, locus YML016C, strain PPZ1, stronger effect = lower value 1 | S. cerevisiae deletion strains, locus YML032C, strain rad52, stronger effect = lower value 0.991 | S. cerevisiae deletion strains, locus YML120C, strain ndi1, stronger effect = lower value 0.994 | S. cerevisiae deletion strains, locus YML124C, strain tub3, stronger effect = lower value 1 | S. cerevisiae deletion strains, locus YMR058W, strain fet3, stronger effect = lower value 0.974 | S. cerevisiae deletion strains, locus YMR078C, strain ctf18, stronger effect = lower value 0.992 | S. cerevisiae deletion strains, locus YMR125W, strain sto1, stronger effect = lower value 0.978 | S. cerevisiae deletion strains, locus YMR129W, stronger effect = lower value 0.999 | S. cerevisiae deletion strains, locus YMR205C, strain PFK2, stronger effect = lower value 0.98 | S. cerevisiae deletion strains, locus YMR223W, strain ubp8, stronger effect = lower value 1 | S. cerevisiae deletion strains, locus YMR231W, strain pep5, stronger effect = lower value 0.967 | S. cerevisiae deletion strains, locus YMR307W, strain GAS1, stronger effect = lower value 0.99 | S. cerevisiae deletion strains, locus YNL067W, strain RPL9B, stronger effect = lower value 1.02 | S. cerevisiae deletion strains, locus YNL071W, strain lat1, stronger effect = lower value 0.991 | S. cerevisiae deletion strains, locus YNL128W, strain TEP1, stronger effect = lower value 1.02 | S. cerevisiae deletion strains, locus YNL209W, strain ssb2, stronger effect = lower value 0.998 | S. cerevisiae deletion strains, locus YNL233W, strain BNI4, stronger effect = lower value 1.02 | S. cerevisiae deletion strains, locus YNL248C, strain rpa49, stronger effect = lower value 0.966 | S. cerevisiae deletion strains, locus YNL250W, strain rad50, stronger effect = lower value 0.996 | S. cerevisiae deletion strains, locus YNL271C, strain bni1, stronger effect = lower value 1 | S. cerevisiae deletion strains, locus YNL298W, strain CLA4, stronger effect = lower value 1.01 | S. cerevisiae deletion strains, locus YNL307C, strain MCK1, stronger effect = lower value 0.995 | S. cerevisiae deletion strains, locus YNL322C, strain KRE1 (second series), stronger effect = lower value 1 | S. cerevisiae deletion strains, locus YNL322C, strain KRE1, stronger effect = lower value 1.01 | S. cerevisiae deletion strains, locus YNR049C, strain mso1, stronger effect = lower value 0.987 | S. cerevisiae deletion strains, locus YNR052C, strain pop2, stronger effect = lower value 0.995 | S. cerevisiae deletion strains, locus YOL012C, strain htz1 1.25 | S. cerevisiae deletion strains, locus YOL147C, strain pex11, stronger effect = lower value 0.996 | S. cerevisiae deletion strains, locus YOR001W, strain rrp6, stronger effect = lower value 0.984 | S. cerevisiae deletion strains, locus YOR061W, strain CKA2, stronger effect = lower value 0.997 | S. cerevisiae deletion strains, locus YOR069W, strain VPS5, stronger effect = lower value 1 | S. cerevisiae deletion strains, locus YOR070C, strain gyp1, stronger effect = lower value 1.01 | S. cerevisiae deletion strains, locus YOR080W, strain dia2, stronger effect = lower value 0.995 | S. cerevisiae deletion strains, locus YOR083W, strain WHI5, stronger effect = lower value 0.994 | S. cerevisiae deletion strains, locus YOR106W, strain vam3, stronger effect = lower value 0.99 | S. cerevisiae deletion strains, locus YOR136W, strain idh2, stronger effect = lower value 1 | S. cerevisiae deletion strains, locus YOR144C, strain elg1, stronger effect = lower value 0.999 | S. cerevisiae deletion strains, locus YOR184W, strain ser1, stronger effect = lower value 1.01 | S. cerevisiae deletion strains, locus YOR265W, strain rbl2, stronger effect = lower value 0.979 | S. cerevisiae deletion strains, locus YOR270C, strain vph1, stronger effect = lower value 0.914 | S. cerevisiae deletion strains, locus YOR290C, strain snf2, stronger effect = lower value 1 | S. cerevisiae deletion strains, locus YOR316C, strain cot1, stronger effect = lower value 0.999 | S. cerevisiae deletion strains, locus YPL051W, strain arl3, stronger effect = lower value 0.995 | S. cerevisiae deletion strains, locus YPL078C, strain atp4, stronger effect = lower value 0.989 | S. cerevisiae deletion strains, locus YPL106C, strain sse1, stronger effect = lower value 0.998 | S. cerevisiae deletion strains, locus YPL240C, strain hsp82, stronger effect = lower value 0.995 | S. cerevisiae deletion strains, locus YPL241C, strain CIN2, stronger effect = lower value 1.01 | S. cerevisiae deletion strains, locus YPR119W, strain clb2, stronger effect = lower value 0.994 | S. cerevisiae deletion strains, locus YPR141C, strain kar3, stronger effect = lower value 0.993 | S. cerevisiae deletion strains, locus YPR163C, strain tif3, stronger effect = lower value 0.994 | S. cerevisiae deletion strains, locus YPR167C, strain met16, stronger effect = lower value 0.996 | S. cerevisiae deletion strains, strain wtn01, stronger effect = lower value 1 | S. cerevisiae strains, strain wild type, stronger effect = lower value 1.02
